Experimental findings from the antibiotic and cytotoxicity screens of Wong et al. (2023) are described below.

The whole screen tested about 39,000 compounds, of which about 500 (1.3%) were called active. This is one part of a sample in which actives are shown more often than they occur.

The assay concerns S. aureus RN4220. Briefly: growth inhibition call (relative growth <= 0.2). The following applies: 50 µM.
As for `C[C@@H]1CN([C@@H](C)CO)C(=O)CCCn2nncc2CO[C@@H]1CN(C)C(=O)Nc1cccc(C(F)(F)F)c1`, the growth inhibition call was “inactive”. With `O=C(O)CN1C(=O)c2cccc3cccc(c23)C1=O`, the growth inhibition call was “inactive”. For the compound `C[C@@H]1CCCCO[C@H](CN(C)Cc2ccccc2)[C@@H](C)CN([C@@H](C)CO)C(=O)c2cc(NS(=O)(=O)c3ccc(F)cc3)ccc2O1`, the growth inhibition call is “inactive”.

Turning to `C[C@@H]1CN([C@@H](C)CO)C(=O)c2cc(NS(=O)(=O)c3ccc(Cl)cc3)ccc2O[C@@H]1CN(C)Cc1ccc(C(=O)Nc2ccccc2N)cc1`, the growth inhibition call is “inactive”. With `COc1ccc2c3c([nH]c2c1)[C@@H](CO)N(C[C@]13CCN(CC1)CC1CCCC1)C(=O)Nc1cccc(c1)F` the entry was “inactive”; with `CCOC(=O)[C@H]1C/C=C/C[C@H](C(=O)OCC)C(=O)O[C@H]2[C@@H](OC)O[C@H](CO)[C@@H](OC(=O)Nc3ccc(Br)cc3)[C@@H]2OC1=O`, “inactive”. With `C[C@@H](NC(=O)COc1ccccc1)C(=O)O` the entry was “inactive”. Regarding `Cc1cccnc1[C@@H](NC(=O)C1CCN(Cc2ccc(Oc3ccccc3)cc2)CC1)c1ccc(F)cc1`, the growth inhibition call was “inactive”.

For `CCN(CC)S(=O)(=O)c1ccc(C(=O)O)cc1`, the growth inhibition call is “inactive”. Turning to `COc1ccc(S(=O)(=O)Nc2ccc3c(c2)CC(=O)N([C@H](C)CO)C[C@@H](C)[C@H](CN(C)S(=O)(=O)c2ccc(F)cc2)O3)cc1`, the growth inhibition call is “inactive”. For the compound `COc1ccc(S(=O)(=O)Nc2ccc3c(c2)C(=O)N([C@H](C)CO)C[C@H](C)[C@@H](CN(C)Cc2ccc(C(=O)O)cc2)OCCCC[C@@H](C)O3)cc1`, the growth inhibition call is “inactive”.

In the case of `O=C(O)CC[C@H]1CCCCN1`, the growth inhibition call was “inactive”. Consider `C[C@H](O)C#Cc1ccc2c(c1)O[C@H](CN(C)C(=O)CN(C)C)[C@H](C)CN([C@H](C)CO)S2(=O)=O`, for which the growth inhibition call is “inactive”. Under `Cn1cnc(S(=O)(=O)N2C[C@H](O)COC[C@@H]3O[C@@H](CC(=O)NC4CCCC4)CC[C@H]32)c1` stands “inactive”. Under `Cn1c(=O)c2c(ncn2C[C@@H](O)CNc2ccc(Br)cc2)n(C)c1=O` stands “inactive”; under `COc1ccc(S(=O)(=O)Nc2cccc3c2O[C@@H](CN(C)S(=O)(=O)c2cn(C)cn2)[C@@H](C)CN([C@H](C)CO)C3=O)cc1`, “inactive”; under `C[C@H]1CN([C@@H](C)CO)S(=O)(=O)c2ccc(C#CCN(C)C)cc2O[C@H]1CN(C)Cc1cccnc1`, “inactive”. Take `COc1ccc(-c2ccc3cc(C(=O)O)ccc3c2)cc1C12CC3CC(CC(C3)C1)C2`: the growth inhibition call is “inactive”. In the case of `NC[C@H]1O[C@H](O[C@@H]2[C@H](O)[C@@H](O[C@H]3O[C@H](CO)[C@@H](O)[C@H](N)[C@H]3O)[C@H](N)C[C@@H]2N)[C@H](O)[C@@H](O)[C@@H]1O`, the growth inhibition call was “inactive”. Turning to `COc1ccc2c3c(n(c2c1)C)[C@@H](CO)N(Cc1ccccc1)C[C@]13CCN(CC1)C(=O)c1ccccc1F`, the growth inhibition call is “inactive”. With `CC(=O)N1[C@@H]2c3ccc(-c4ccccc4)c(=O)n3C[C@H]1[C@H](CO)[C@H]2C(=O)N1CCN(C)CC1`, the growth inhibition call was “inactive”. For `COc1ccc2[nH]c(=O)[nH]c(=O)c2c1`, the growth inhibition call is “active”.

As to `C[C@H](CO)N1C[C@H](C)[C@H](CN(C)Cc2cncnc2)Oc2ncc(C#C[C@@H](C)O)cc2C1=O`, the growth inhibition call is “inactive”. `CC(OC1OCCN(C(C)c2nc(=O)[nH][nH]2)C1c1ccc(F)cc1)c1cc(C(F)(F)F)cc(C(F)(F)F)c1` (centres undefined): the growth inhibition call was “inactive”. Under `Cc1cc(C(C)(C)C)c(O)c(C(C)(C)C)c1` stands “inactive”. On to `C/C=C/c1ccc2c(c1)O[C@@H](CN(C)C(=O)c1ccc3c(c1)OCO3)[C@@H](C)CN([C@@H](C)CO)S2(=O)=O`, for which the growth inhibition call was “inactive”. Take `C[C@@H]1CN([C@@H](C)CO)C(=O)CCCn2nncc2CO[C@@H]1CN(C)C(=O)Nc1ccc(C(F)(F)F)cc1`: the growth inhibition call was “inactive”.

On to `Cc1c2oc3c(C)ccc(C(=O)N[C@@H]4C(=O)N[C@H](C(C)C)C(=O)N5CCC[C@H]5C(=O)N(C)CC(=O)N(C)[C@@H](C(C)C)C(=O)O[C@@H]4C)c3nc-2c(C(=O)N[C@@H]2C(=O)N[C@H](C(C)C)C(=O)N3CCC[C@H]3C(=O)N(C)CC(=O)N(C)[C@@H](C(C)C)C(=O)O[C@@H]2C)c(N)c1=O`, for which the growth inhibition call was “inactive”. Regarding `NCc1nnnn1-c1ccccc1`, the growth inhibition call is “inactive”.

Turning to `O=C(NN=Cc1ccc([N+](=O)[O-])o1)c1ccc(O)cc1`, the growth inhibition call is “inactive”. With `COc1ccc(NC(=O)Nc2ccc3c(c2)C(=O)N([C@@H](C)CO)C[C@@H](C)[C@@H](CN(C)C(=O)CCC(F)(F)F)OCCCC[C@@H](C)O3)cc1` the entry was “inactive”; with `O=C(Nc1cc(Cl)cc(Cl)c1O)c1c(O)c(Cl)cc(Cl)c1Cl`, “active”. Consider `O=C(O)c1ccccc1-c1c2cc(I)c(=O)c(I)c-2oc2c(I)c(O)c(I)cc12`, for which the growth inhibition call is “active”.

Regarding `COc1cccc(-c2cn(CC[C@H]3CC[C@H](NC(=O)CN(C)C)[C@@H](CO)O3)nn2)c1`, the growth inhibition call was “inactive”. For the compound `CSc1c(-c2ccc(Cl)cc2)[nH]c2ccccc12`, the growth inhibition call is “active”.

In the case of `C[C@H](CO)N1C[C@H](C)[C@H](CN(C)S(=O)(=O)c2ccc(F)cc2)Oc2ncc(-c3ccncc3)cc2C1=O`, the growth inhibition call was “inactive”. Regarding `COc1ccc(Cc2cnc(N)nc2N)cc1OC`, the growth inhibition call was “active”.

As for `C[C@H](CO)N1C[C@H](C)[C@H](CN(C)S(=O)(=O)c2cccc(F)c2)Oc2ncc(C#CCN(C)C)cc2C1=O`, the growth inhibition call is “inactive”.

For `CC(C)(c1cc(Br)c(O)c(Br)c1)c1cc(Br)c(O)c(Br)c1`, the growth inhibition call was “active”. Take `Cc1c(N)nc([C@H](CC(N)=O)NC[C@H](N)C(N)=O)nc1C(=O)N[C@H](C(=O)N[C@H](C)[C@@H](O)[C@H](C)C(=O)N[C@H](C(=O)NCCc1nc(-c2nc(C(=O)NCCCNCCCCN)cs2)cs1)[C@@H](C)O)[C@@H](O[C@@H]1O[C@@H](CO)[C@@H](O)[C@H](O)[C@@H]1O[C@@H]1O[C@H](CO)[C@@H](O)[C@H](OC(N)=O)[C@@H]1O)c1c[nH]cn1`: the growth inhibition call is “active”. As for `COc1ccc2c3c([nH]c2c1)[C@@H](CO)N(C[C@]13CN(CCc2ccccc2)C1)C(=O)CN1CCOCC1`, the growth inhibition call is “inactive”. `COc1ccc(NC(=O)N(C)C[C@H]2OCCCC[C@H](C)Oc3ccc(NS(=O)(=O)c4ccc(C)cc4)cc3C(=O)N([C@@H](C)CO)C[C@@H]2C)cc1`: the growth inhibition call was “inactive”.

For `OC[C@H]1O[C@H]2O[C@@H]3[C@@H](O)[C@H](O)[C@H](O[C@@H]4[C@@H](O)[C@H](O)[C@H](O[C@@H]5[C@@H](O)[C@H](O)[C@H](O[C@@H]6[C@@H](O)[C@H](O)[C@H](O[C@@H]7[C@@H](O)[C@H](O)[C@H](O[C@@H]8[C@@H](O)[C@H](O)[C@H](O[C@@H]1[C@@H](O)[C@@H]2O)O[C@@H]8CO)O[C@@H]7CO)O[C@@H]6CO)O[C@@H]5CO)O[C@@H]4CO)O[C@@H]3CO`, the growth inhibition call is “inactive”. With `Cc1cc(=O)[n+]2cccc(O)c2[nH]1` the entry was “active”. With `CC(C)(C)Cc1ccc(OCCCC(=O)O)c(CC(C)(C)C)c1` the entry was “active”; with `CC(=O)N1c2ccccc2C2=NNC(=S)N[C@]21O`, “inactive”; with `Nc1nc(/C(=N/O)C(=O)N[C@@H]2C(=O)N3C(C(=O)O)=C(/C=C4\CCN([C@@H]5CCNC5)C4=O)CS[C@H]23)ns1`, “inactive”.

On to `CCCCCCC#C[Si](O[C@H](c1ccccc1)c1cn(Cc2cccc(Cl)c2)nn1)(C(C)C)C(C)C`, for which the growth inhibition call is “inactive”. For the compound `C[C@@H]1CN([C@H](C)CO)C(=O)c2cccc(NC(=O)NC3CCCCC3)c2O[C@H]1CN(C)C(=O)Nc1cccc2ccccc12`, the growth inhibition call is “inactive”.

As to `CNc1ncnc2c1ncn2[C@@H]1O[C@H](CO)[C@@H](O)[C@H]1O`, the growth inhibition call is “inactive”. As to `CCn1cc(C(=O)O)c(=O)c2cc(F)c(N3CCNCC3)nc21`, the growth inhibition call was “inactive”. Consider `C[C@@H]1CN([C@@H](C)CO)C(=O)c2cc(NC(=O)c3ccncc3)ccc2O[C@@H](C)CCCCO[C@@H]1CN(C)S(=O)(=O)c1cn(C)cn1`, for which the growth inhibition call was “inactive”. `COCCOC(=O)N1C(=O)[C@@]2(c3cc(C#CCC(C(=O)OC)C(=O)OC)ccc31)[C@H](C(=O)N1CCCCCCC1)[C@H]1C(=O)O[C@H](c3ccccc3)[C@H](c3ccccc3)N1[C@@H]2c1ccc(OCCO)cc1`: the growth inhibition call was “inactive”.

As to `COc1ccc2c3c([nH]c2c1)[C@H](CO)N(Cc1ccc(cc1)Cl)C[C@]13CCN(CC1)Cc1ccccc1`, the growth inhibition call is “inactive”. For `CN1C[C@H](C(N)=O)CC1=O`, the growth inhibition call was “inactive”. Under `CC(C)NC(=O)N(C)C[C@H]1Oc2c(NS(=O)(=O)c3cn(C)cn3)cccc2C(=O)N([C@H](C)CO)C[C@@H]1C` stands “inactive”. With `COC1C(OC(N)=O)C(O)C(Oc2ccc3c([O-])c(NC(=O)c4ccc(O)c(CC=C(C)C)c4)c(=O)oc3c2C)OC1(C)C.[Na+]` (centres undefined), the growth inhibition call is “active”.

For `Cc1cc(=O)n2nc(CC(=O)NCCCn3c(C)cccc3=O)nc2[nH]1`, the growth inhibition call is “inactive”. Under `CCN(CC)CCS(=O)(=O)[C@@H]1CCN2C(=O)c3coc(n3)CC(=O)C[C@H](O)/C=C(C)/C=C\CNC(=O)/C=C/[C@@H](C)[C@H](C(C)C)OC(=O)[C@@H]12` stands “active”; under `O=C1c2ccccc2C(=O)c2c(NCCNCCO)ccc(NCCNCCO)c21`, “inactive”; under `C[C@H]1CN([C@@H](C)CO)C(=O)c2cccc(NS(C)(=O)=O)c2O[C@@H]1CN(C)S(=O)(=O)c1ccc(F)cc1`, “inactive”.

On to `CC(C)(C)[S@@+]([O-])N1Cc2cc(C(=O)O)nc(-c3ccc(Br)cc3)c2[C@H]1CCO[Si](C)(C)C(C)(C)C`, for which the growth inhibition call was “active”. For `COc1cccc(-c2ccc3c(c2)O[C@H](CN(C)C(=O)C2CC2)[C@@H](C)CN([C@@H](C)CO)S3(=O)=O)c1`, the growth inhibition call was “inactive”. Take `C[C@@H]1CN([C@@H](C)CO)C(=O)c2cccc(NC(=O)Nc3ccc(C(F)(F)F)cc3)c2O[C@H]1CN(C)C(=O)Nc1ccc2c(c1)OCO2`: the growth inhibition call was “inactive”.
